Assay results published in PubChem BioAssay (EPA / NIEHS).
Inconclusive results are not listed. Activity calls are given as the source filed them. Rule for the calls, unless noted: active = hit-call score of the fitted dose curve at least 0.9, where 1 is the maximum; inconclusive = response in the unintended direction; inactive = score below 0.9.

Columns and labels:
[1] = TOX21_p53_BLA_p2_viability: Viability Assessment in the Tox21 HCT-116 p53 Agonism Beta-lactamase Assay, Phase 2 (AID 2283591);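 note: compound exposure lasted 16 h at 37 °C; actives lower the ATP signal meaning cytotoxicity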
Procedure, shortened: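 HCT116 p53-bla cells, 4000/well, dosed after 5 h plating (217-fold dilution of DMSO stocks) and incubated 16 h at 37C. Viability taken as cellular ATP by CellTiter-Glo luminescence after 30 min RT; signal loss marks cytotoxicity.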

[2] = target: Cellular tumor antigen p53 (Homo sapiens) (UniProt P04637); assay: TOX21_p53_BLA_p2_ratio: Tox21 HCT-116 p53 Agonism Beta-lactamase Assay, Ratio, Phase 2 (AID 2283592)
Chain of Cellular tumor antigen p53 (Homo sapiens) (P04637 whole entry, looked up): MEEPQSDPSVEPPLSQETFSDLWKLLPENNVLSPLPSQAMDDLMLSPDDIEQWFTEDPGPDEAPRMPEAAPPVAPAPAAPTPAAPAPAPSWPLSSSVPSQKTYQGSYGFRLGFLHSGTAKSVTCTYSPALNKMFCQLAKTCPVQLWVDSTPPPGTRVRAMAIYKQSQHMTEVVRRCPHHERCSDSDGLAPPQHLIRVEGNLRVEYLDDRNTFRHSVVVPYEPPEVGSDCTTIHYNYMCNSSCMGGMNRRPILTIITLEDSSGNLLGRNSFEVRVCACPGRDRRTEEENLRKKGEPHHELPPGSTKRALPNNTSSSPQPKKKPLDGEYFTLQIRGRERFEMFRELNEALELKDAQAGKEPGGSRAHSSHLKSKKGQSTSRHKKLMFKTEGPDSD
Procedure, shortened: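 Human colon HCT116 cells with an inducible p53 beta-lactamase reporter are exposed to test chemicals for 16 h at 37C. Reporter induction is read as the 460/530 nm emission ratio after CCF4-AM loading, normalized to DMSO.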

[3] = TOX21_p53_BLA_p3_viability: Viability Assessment in the Tox21 HCT-116 p53 Agonism Beta-lactamase Assay, Phase 3 (AID 2283593);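 note: cells exposed to compound for 16 h before reading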
Procedure, shortened: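 HCT116 cells, 4000/well, dosed 5 h after plating by pin transfer (217-fold dilution from DMSO stock) and incubated 16 h at 37C, 5% CO2. Viability read as ATP luminescence with CellTiter-Glo after 30 min at room temperature.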

[4] = target: Cellular tumor antigen p53 (Homo sapiens) (UniProt P04637); assay: TOX21_p53_BLA_p3_ratio: Tox21 HCT-116 p53 Agonism Beta-lactamase Assay, Ratio, Phase 3 (AID 2283596)
Procedure, shortened: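 HCT116 p53-bla cells (4000/well) given compound in DMSO (217-fold dilution) after 5 h, incubated 16 h at 37C. CCF4-AM substrate 2 h at room temperature; 460/530 nm emission ratio, gain fitted against DMSO.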

[5] = target: Cellular tumor antigen p53 (Homo sapiens) (UniProt P04637); assay: TOX21_p53_BLA_p5_ratio: Tox21 HCT-116 p53 Agonism Beta-lactamase Assay, Ratio, Phase 5 (AID 2283599)
Procedure, shortened: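 HCT-116 p53-bla cells (4000/well) plated 5 h, dosed with compound (217-fold DMSO dilution) for 16 h at 37 C; CCF4-AM substrate 2 h at room temperature. Activity is the 460/530 nm emission ratio (405 nm excitation), fitted in gain-of-signal direction versus DMSO.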

[6] = TOX21_p53_BLA_p5_viability: Viability Assessment in the Tox21 HCT-116 p53 Agonism Beta-lactamase Assay, Phase 5 (AID 2283600)
Procedure, shortened: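 Seeded cells (4000/well) settle 5 h before compound addition. Plates then incubate 16 h at 37C, receive FRET substrate for 2 h, and finally CellTiter-Glo, with luminescence measured after a 30 min room-temperature incubation.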

[7] = TOX21_p53_BLA_p4_viability: Viability Assessment in the Tox21 HCT-116 p53 Agonism Beta-lactamase Assay, Phase 4 (AID 2283597);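 note: hits lower the luminescence signal meaning cytotoxicity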
Procedure, shortened: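 Luminescent ATP readout (CellTiter-Glo, 30 min, room temperature) in the same wells as the p53 bla ratio. HCT116 cells were treated for 16 h at 37C with DMSO-dissolved compounds.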

[8] = target: Cellular tumor antigen p53 (Homo sapiens) (UniProt P04637); assay: TOX21_p53_BLA_p4_ratio: Tox21 HCT-116 p53 Agonism Beta-lactamase Assay, Ratio, Phase 4 (AID 2283601)
Procedure, shortened: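 HCT-116 p53 beta-lactamase reporter cells (4000/well) preincubated 5 h, then compound (217-fold dilution of DMSO stock) for 16 h at 37C. CCF4-AM substrate added 2 h at room temperature; 460/530 nm emission ratio fitted upward versus DMSO.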

[9] = CCTE_Harrill_HTTr_Viability_MCF7: CCTE's 6-hour Cell Viability Assessment for the High-Throughput Transcriptomics (HTTr) Platform, in MCF-7 cells cultured in DMEM + 10% fetal bovine serum, Harrill Lab (AID 2284010; active = hit-call score of the fitted dose curve at least 0.9, where 1 is the maximum; inactive = score below 0.9)
Procedure, shortened: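 Membrane integrity was scored by high-content imaging of propidium iodide dye exclusion after a 6 h exposure across an eight-point dilution series. Data were fitted bidirectionally relative to DMSO as negative control and baseline.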

[10] = CCTE_Harrill_HTTr_Apoptosis_MCF7: CCTE's 6-hour Apoptosis Assessment for the High-Throughput Transcriptomics (HTTr) Platform, in MCF-7 cells cultured in DMEM + 10% fetal bovine serum, Harrill Lab (AID 2284011; active = hit-call score of the fitted dose curve at least 0.9, where 1 is the maximum; inactive = score below 0.9)
Procedure, shortened: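 Apoptosis in MCF-7 cells grown in DMEM with 10% fetal bovine serum was scored after a six hour exposure by high content imaging of caspase-3/7 activation (CellEvent Caspase 3/7 Green), with DMSO serving as negative control and baseline.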

[11] = CCTE_Harrill_HTTr_CellCount_MCF7: CCTE's Cell Proliferation Assessment for the High-Throughput Transcriptomics (HTTr) Platform, Harrill Lab (AID 2284012);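 note: cells exposed to compound for six hours; intended direction is loss of nuclei count meaning fewer cells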
Procedure, shortened: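 MCF-7 cells were exposed for 6 h to an eight-point dilution series; Hoechst-labeled nuclei were counted by high content imaging. Curves were fitted bidirectionally against DMSO as negative control and baseline, with signal loss indicating reduced cell count.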

Measured: AC50

COc1cc(Cc2cnc(N)nc2N)cc(OC)c1OC
inactive: [1] | [2] | [3] | [4] | [5] | [6]

C1CCC(C(CC2CCCCN2)C2CCCCC2)CC1 (configuration not stated)
active: [1] 18.2 µM | [2] 26.5 µM | [3] 33.3 µM | [4] 43.1 µM | [5] 43.7 µM

Cc1cc(C)c(N=Nc2c(O)c(S(=O)(=O)O)cc3cc(S(=O)(=O)O)ccc23)cc1C
inactive: [1] | [2] | [3] | [4] | [5] | [6]

CN(C)CCOCCN(C)CCO
inactive: [1] | [2] | [3] | [4] | [5]

CN(C)CCc1c[nH]c2ccc(CS(=O)(=O)N3CCCC3)cc12
inactive: [1] | [2] | [3] | [4] | [7] | [8]

CC(C(=O)O)c1ccc(-c2ccccc2)c(F)c1 (configuration not stated)
not listed: [5]
inactive: all other assays above

CCCCCCCCCCCCCCNCCO
inactive: [1] | [2] | [3] | [4] | [5] | [6]

O=C1C(O)=C(O)C(=O)C(O)=C1O
inactive: [1] | [2] | [3] | [4] | [5] | [6]

CCn1cc(C(=O)O)c(=O)c2cc3c(cc21)OCO3
not listed: [5] | [8]
inactive: all other assays above

CC(C)(C)C(=O)OCOC(=O)C1N2C(=O)CC2S(=O)(=O)C1(C)C (configuration not stated)
inactive: [1] | [2] | [3] | [4] | [7] | [8]

COC(=O)[C@H]1[C@H]2C[C@H]3c4[nH]c5ccccc5c4CCN3C[C@H]2CC[C@@H]1O
inactive: [1] | [2] | [3] | [4] | [5]

O=CC=C(c1ccccc1)c1ccccc1
active: [2] 46.4 µM | [3] 47.3 µM
inactive: [1] | [4] | [5] | [6]

O=C(c1ccccc1O)c1ccccc1O
inactive: [1] | [2] | [3] | [4] | [7] | [8]

Cc1ccc([N+](=O)[O-])c(N)c1
inactive: [1] | [2] | [3] | [4] | [5]
